PubChem BioAssay AID652054 (National Center for Advancing Translational Sciences (NCATS), 2013)
The campaign covered roughly 360,000 compounds. About 9,100 (2.5%) were called active. Not shown: some 4% with an inconclusive outcome. Cut-off read from the data, not from the text of the source: active = max response below about -50%; inconclusive = no clear call, values can overlap the other calls; inactive = above that. This excerpt belongs to a sample that is enriched for actives.

Target: D(3) dopamine receptor (Homo sapiens) (UniProt P35462)
Sequence (P35462 whole entry, looked up): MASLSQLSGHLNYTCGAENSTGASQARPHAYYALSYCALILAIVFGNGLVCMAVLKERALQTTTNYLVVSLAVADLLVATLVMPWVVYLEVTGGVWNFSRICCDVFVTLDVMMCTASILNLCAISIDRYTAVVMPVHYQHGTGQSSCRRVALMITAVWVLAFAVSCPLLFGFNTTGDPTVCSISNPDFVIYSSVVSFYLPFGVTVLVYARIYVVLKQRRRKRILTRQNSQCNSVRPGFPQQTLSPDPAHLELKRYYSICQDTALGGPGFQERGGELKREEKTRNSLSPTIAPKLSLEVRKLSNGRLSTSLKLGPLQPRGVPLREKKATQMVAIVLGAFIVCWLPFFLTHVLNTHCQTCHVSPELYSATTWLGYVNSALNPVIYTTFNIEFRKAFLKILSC
Experiment: qHTS of D3 Dopamine Receptor Antagonist: qHTS
Settings: D3R cells, DiscoveRx beta-arrestin luminescence, antagonist mode; active compounds read low
Source text: D3 DARs represent a very important target for the treatment of several neuropsychiatric disorders. Indeed, one of the most promising therapeutic applications for the D3 DAR is in the area of addiction and related disorders. […] These findings have been observed with a number of addictive substances including cocaine, amphetamine, nicotine, and alcohol. […] Antagonism of the D3 DAR may also be therapeutic in the treatment of schizophrenia or psychosis. […] Since the D3 DAR is expressed in areas of the CNS associated with the control of mood and emotion, it has been hypothesized that selective antagonism of the D3 DAR may be effective in treating psychosis without inducing the motor side effects typically seen with D2 DAR antagonists.
This part of the project aims to discover novel antagonist.
NIH Chemical Genomics Center [NCGC]
NIH Molecular Libraries Probe Centers Network [MLPCN]
Assay Submitter (PI): David Sibley, NINDS
Freshly passaged cells are plated in 1536 well white, solid bottom plates at a density of 1500 cells/well in 3microl of complete media. After an overnight incubation at 37 degrees C in 5% CO2, cells are loaded with 23nl of test compound from the compound library (as well as dopamine controls) using a 1536 pintool and incubated at 37 degrees C for 90 minutes. Two microliters of DiscoveRx reagent is then added to all cells, and they are incubated for an additional 30 - 60 minutes at room temperature. Following incubation, luminescence is measured on a ViewLux CCD-based luminometer reader using a 20 sec exposure time.
% is set by controls: 0 for no effect and ±100 for the full control effect.

Max response, negative = inhibition, active:
CCOc1ccc(NC(=O)N2CC=C(n3c(=O)[nH]c4ccccc43)CC2)cc1 -51.2%, Cc1ccc(S(=O)(=O)Nc2nc3ccccc3nc2N2CCc3ccccc3C2)cc1 -50.8%, COc1ccc(NC(=O)CCN2CCCC2)c(OC)c1 -50.5%, Cc1cc(OCCN2CCCC2)cc(C(C)C)c1 -86%, C[C@@H](NC(=O)OC(C)(C)C)c1nnc(S(=O)(=O)Cc2ccccc2)o1 -110%, OCCC1CN(Cc2cccc(O)c2)CCN1CCc1ccccc1 (stereo not drawn) -52.7%, CN(c1cccc(NC(=O)c2ccc(CN3CCc4ccccc4C3)cc2)c1)S(C)(=O)=O -69.7%, Cn1c(=O)[nH]c(=O)c2c1nc(N1CCN(CCO)CC1)n2CCSc1nc2ccccc2s1 -66.2%, O=[N+]([O-])c1ccccc1S(=O)(=O)Nc1cccc2cccnc12 -72%, NC1=CC(=O)C(=O)c2cccnc21 -69.1%

Max response, negative = inhibition, inactive:
CCc1nc2ccccc2c(C(=O)NCc2ccc(OC)cc2)c1C -8.59%, COc1ccc(-c2c(C#N)cnc(C)c2C)c(O)c1OC 9.2%, CC(C)Nc1ncnc2c1ncn2[C@H]1CN(Cc2ccncc2)C[C@@H](CO)O1 4.5%, CNc1cnc(-c2cc(OC)c(OC)c(OC)c2)cn1 1.16%, O=C(CC1NCCNC1=O)Nc1ccc(Oc2ccccc2)cc1 (stereo not drawn) 24.3%, CC1=C(C(=O)N2CCOCC2)CC(CC(=O)NCCN2CCOCC2)C(=O)N1CCC1=CCCCC1 (stereo not drawn) 35.9%, COC(=O)c1ccc2nc(-c3ccc(C)cc3)c(Cc3ccc(OC)cc3C)n2c1 0.363%, O=C(Cc1ccc(-n2c(=O)[nH]c3ccccc3c2=O)cc1)N1CCN(c2cccc(Cl)c2)CC1 36.6%, O=C(Nc1ccc(N2CCOCC2)cc1)c1cccc2c(-c3ccc(F)c(F)c3)coc12 -14.5%, COC(=O)c1c(NC(=O)c2c(Cl)cnn2C)sc(C)c1C 11.6%, CCCNC(=O)C1(C)CCN1C(=O)Cc1ccc(-c2ccccc2)cc1 (stereo not drawn) -20.6%, S=c1[nH]nc(-c2cccs2)n1/N=C/c1cn(-c2ccccc2)nc1-c1ccc(Cl)cc1 -16%, CCc1cc(-c2nnn(CCC3COCCO3)c2CC)ccc1-c1cn(Cc2ccc3ccccc3c2)nn1 (stereo not drawn) -10.8%, Cc1ccc(-c2c(N)nc3ncccn23)cc1 1.01%, CN1OC[C@@H]2CN(C(=O)c3cccc4ccccc34)[C@H](c3ccc(N4CCCCC4)cc3)C[C@@H]21 0.382%, O=C(NCC1CCN(Cc2ccccc2Cl)CC1)Nc1cccc(Cl)c1 -29.8%, CCOC(=O)c1ccc(-c2ccc(C(=O)Nc3cccnc3)o2)cc1 9.54%, C=CCN1CCN(c2ccncc2S(=O)(=O)N2CCN(C)CC2)CC1 26.6%, COc1cc(Cn2c3ccc(NC(=O)CC(C)c4ccccc4)cc3c(=O)n2C)ccc1F (stereo not drawn) 0%, CCCCN(C(C)=O)c1ccc2c(c1)C1CC2CCN1Cc1ccccc1 (stereo not drawn) -22%, Cc1nn(C)cc1CNC(=O)Nc1ccc(Cl)cc1 6.1%, OCCc1ccc(NCCc2ccco2)cc1 11.1%, CC(=O)N1CCN(Cc2cc(=O)oc3cc(C)ccc23)CC1 10.4%, CC1(C(=O)NS(=O)(=O)c2cccc(F)c2)CCN1C(=O)Cc1ccc(Cl)cc1Cl (stereo not drawn) -11%, O=C(Nc1ccc(C2CC2(Cl)Cl)cc1)c1cccc([N+](=O)[O-])c1 (stereo not drawn) -14.6%, CCc1oc(-c2ccc(OC)cc2)c(C(=O)OCCCCCO)c1C(C)OCCO (stereo not drawn) 14.5%, OC(c1ccc(Cl)c(F)c1)c1ncc(-c2ccccc2Cl)[nH]1 (stereo not drawn) -18%, CC1(C)OC(=O)C2=C(CC(c3ccccc3)OC2CCc2ccccc2)O1 (stereo not drawn) -29.7%, O=C(C(=O)N1CCC(c2ccccc2)CC1)c1ccccc1 11.8%, CCc1nc2c(OCc3ccc(F)c(F)c3)cccn2c1N(C)C(=O)c1ccco1 15.7%, CC(C)Oc1cc(F)ccc1-c1cc(C(=O)Nc2cccc(Cl)c2)[nH]n1 0%, CC1(C(=O)NS(=O)(=O)c2ccccc2)CCN1C(=O)Cc1ccc(-c2ccccc2)cc1 (stereo not drawn) -7.77%, C[C@H](NC(=O)CC[C@H]1O[C@@H](n2ccc(=O)[nH]c2=O)[C@H](O)[C@@H]1O)c1cccc2ccccc12 -12.4%, O=C(CSC(=S)N1CCOCC1)c1ccccc1 -4.48%, OCCC#Cc1ccc(N2C(c3ccsc3)=Cc3ccc(F)cc3C2c2c[nH]c3ccccc23)cc1 (stereo not drawn) -3.75%, O=C(CN1CCN(C(=O)c2cccc(F)c2)CC1)Nc1ccccc1F 137%, CCCNC(=O)C1(C)CCN(C(=O)c2cc(F)ccc2C)C1 (stereo not drawn) -11.8%, CCc1nc2ccc(C(=O)N3CCC(O)(Cc4ccccc4)CC3)cn2c1N(C)C(=O)Cc1ccccc1 -22.4%, CCCNC(=O)C1(C)CCN1C(=O)C1(c2ccccc2)CC1 (stereo not drawn) -7.67%, CC1=C(C(=O)N2CCOCC2)CC(CC(=O)NCCCN(C)C)C(=O)N1Cc1ccc(C(C)(C)C)cc1 (stereo not drawn) 35.5%, COC(=O)c1ccccc1N=NNc1ccc([N+](=O)[O-])cc1 8.12%, OCCN1CCN(c2ncnc3c2ncn3[C@H]2CN(Cc3ccco3)C[C@@H](CO)O2)CC1 -7.83%, CCCOc1ccc(Cn2c(O)cc(=O)[nH]c2=O)cc1 -8.86%
